Measured values from PubChem BioAssay (NCATS).
Inconclusive results are not listed. Calls of active or inactive are those of the source. Calls come from the whole dose curve; as a rule, active = well fitted cell-killing curve with a large enough effect; inconclusive = small, poorly fitted or top-dose-only effect, or effect the other way; inactive = no such curve, though single readings can be large or run the other way.
Potency is the fitted concentration of half-maximal effect.

Assay: Viability qHTS for spleen associated tyrosine kinase inhibitor (SYKi) drug resistant MV4-11 cells (AID 1963824); note: nearly all actives have a fitted effect of over 35% in size
Details: SYKi-resistant MV4-11 viability, CellTiter-Glo, 72 h; series mostly up to 45 µM; viability, % of control: at the top concentration
Outline: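 SYK-inhibitor-resistant MV4-11 AML cells were seeded at 500 per well onto compound and cultured 72 hours (37 °C, 5% CO2). CellTiter-Glo was then added, and after 10 min at room temperature, luminescence gave viability.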
With `NC(=O)c1cccc(-c2cc(O)cc(OC(=O)NC3CCCCC3)c2)c1` the “viability, % of control” value was 62.5% [at 17.3 µM] (inactive). For `CN1C(=O)c2ccccc2-n2c(nc3ccccc3c2=O)[C@@]12O[C@H]2c1ccccc1`, the “viability, % of control” value was 95% (inactive). With `Cc1ccc(C(=O)Nc2noc3ccccc23)cc1` the Potency was 10.3 µM (active). For `COc1c(C)c(OCC(O)C(C)(C)O)cc2c1CNC2=O` (stereo not given), the “viability, % of control” value was 78.3% (inactive). In the case of `C[C@H](NC(c1cccc2[nH]c(=O)c(=O)[nH]c12)P(=O)(O)O)c1ccc(Br)cc1` (stereo not given in full), the Potency is reported as 14.6 µM (active). In the case of `O=C(Cc1ccccc1)OC[C@H]1O[C@H](O[C@H]2O[C@H](CO)[C@@H](O)[C@H](O)[C@H]2O)[C@H](O)[C@@H](O)[C@@H]1O`, the “viability, % of control” value is reported as 99.5% [at 17.3 µM] (inactive). In the case of `CC(C)CC1NC(=O)C(C)NC(=O)C(CC(C)C)OC(=O)CCCNC1=O` (stereo not given), the “viability, % of control” value is reported as 100% (inactive). For `CNC(=O)c1cc(Oc2ccc(NC(=O)c3cccc(C(F)(F)F)c3)cc2)ccn1`, the Potency was 11.6 µM (active). In the case of `CC(C)=CCC[C@](C)(O[C@@H]1O[C@H](CO[C@@H]2OC[C@H](O)[C@H](O)[C@H]2O)[C@@H](O)[C@H](O)[C@H]1O)[C@H]1CC[C@]2(C)[C@@H]1[C@H](O)C[C@@H]1[C@@]3(C)CC[C@H](O[C@@H]4O[C@H](CO)[C@@H](O)[C@H](O)[C@H]4O[C@@H]4O[C@H](CO)[C@@H](O)[C@H](O)[C@H]4O)C(C)(C)[C@@H]3CC[C@]12C`, the “viability, % of control” value is reported as 86% [at 17.3 µM] (inactive). In the case of `CC(=O)NCCc1c[nH]c2ccc(O)cc12`, the “viability, % of control” value is reported as 74.5% (inactive). For `C=C(C)C1CCC(C)C12CC(O)C1(C)OC1C2OC(=O)C(N)CCC(=O)O` (stereo not given), the “viability, % of control” value was 83% (inactive). With `CC1(C)O[C@@]2(C)CC[C@@H]1C[C@@H]2OC1OC(CO)C(O)C(O)C1O` (stereo not given in full) the “viability, % of control” value was 86% (inactive). With `CCN(CCN(C)C)C(=O)CNCc1cc(C(N)=O)ccn1` the “viability, % of control” value was 87.2% (inactive). With `COc1cccc(CN(C(=O)CC(C)(C)C)[C@H]2C[C@H](C(=O)N3CCNCC3)N(Cc3ccc4c(c3)OCO4)C2)c1` the Potency was 16.4 µM (active). With `CC1(C)CC[C@]2(C(=O)O)CC[C@]3(C)C(=CCC4[C@@]5(C)CC[C@H](O[C@@H]6O[C@H](CO)[C@@H](O)[C@H](O)[C@H]6O[C@@H]6O[C@H](CO)[C@@H](O)[C@H](O)[C@H]6O)[C@@](C)(CO)C5CC[C@]43C)[C@@H]2C1` (stereo not given in full) the “viability, % of control” value was 94.5% [at 17.3 µM] (inactive). In the case of `Cc1cccc(N(C)C(=S)Oc2ccc3c(c2)C2CCC3C2)c1` (stereo not given), the “viability, % of control” value is reported as 88% (inactive). With `c1ccc(Cc2ncc3c(n2)CCNCC3)cc1` the “viability, % of control” value was 95.6% (inactive). For `C=C[C@H]1[C@H](O[C@@H]2O[C@H](CO)[C@@H](O)[C@H](O)[C@H]2O)OC=C(C(=O)OC)[C@H]1C[C@@H]1N[C@H](C(=O)O)Cc2c1[nH]c1ccccc21`, the “viability, % of control” value was 89.5% [at 17.3 µM] (inactive). In the case of `C/C=C(\C)C(=O)OC[C@H]1O[C@@H](O[C@H]2[C@@H](O[C@H]3O[C@H](COC(=O)/C(C)=C/C)[C@@H](O)[C@H](O)[C@H]3O[C@@H]3O[C@H](CO)[C@@H](O)[C@H](OC(=O)/C(C)=C/C)[C@H]3O)O[C@H](COC(=O)/C(C)=C/C)[C@@H](O)[C@@H]2O)[C@H](O)[C@@H](O)[C@@H]1O`, the viability, % of control is reported as 90.8% [at 9.25 µM] (inactive). For `O=C(O)C[C@H]1CCC(=O)[C@@H]1C/C=C\CCO`, the “viability, % of control” value was 88.7% (inactive). In the case of `COc1ccc2c(c1)C(C(=O)N(Cc1ccc(N(C)C)cc1)c1ccc(C(C)C)cc1)CCC2` (stereo not given), the Potency is reported as 14.6 µM (active). In the case of `COc1ccc2c(c1)O[C@H](O[C@@H]1O[C@H](CO)[C@@H](O)[C@H](O)[C@H]1O)C(=O)N2`, the “viability, % of control” value is reported as 95.2% (inactive). With `COc1c2cc(c(O[C@@H]3O[C@H](CO)[C@@H](O)[C@H](O)[C@H]3O)c1OC)CCCCC(O)CCc1ccc(O)c-2c1` (stereo not given in full) the “viability, % of control” value was 71.9% [at 17.3 µM] (inactive). In the case of `CN(C)CCN(Cc1ccc(-c2ccc(CNCCc3ccccc3)cc2)cc1)C(=O)CCC1CCCC1`, the Potency is reported as 0.92 µM (active). In the case of `CC(=O)OC1C(=O)C2(C)C(O)CC3OCC3(OC(C)=O)C2C(OC(=O)c2ccccc2)C2(O)CC(OC(=O)C(O)C(NC(=O)c3ccccc3)c3ccccc3)C(C)=C1C2(C)C` (stereo not given), the Potency is reported as 0.0073 µM (active). In the case of `CC(C)(O)/C=C1/C(=O)C(C)(C)C(=O)C(C)(C)C1(O)O[C@@H]1O[C@H](COC(=O)c2cc(O)c(O)c(O)c2)[C@@H](O)[C@H](O)[C@H]1O` (stereo not given in full), the “viability, % of control” value is reported as 69.3% [at 17.3 µM] (inactive). With `COC(=O)C1=COC(OC2OC(CO)C(O)C(O)C2O)C2C(C)CC(=O)C12O` (stereo not given) the “viability, % of control” value was 94.9% [at 17.3 µM] (inactive). In the case of `CC1(C)CC[C@]2(C(=O)O[C@@H]3O[C@H](CO[C@@H]4O[C@H](CO)[C@@H](O)[C@H](O)[C@H]4O)[C@@H](O)[C@H](O[C@@H]4O[C@H](CO)[C@@H](O)[C@H](O)[C@H]4O)[C@H]3O)[C@H](O)C[C@]3(C)C(=CCC4[C@@]5(C)CC[C@H](O[C@@H]6OC[C@@H](O)[C@H](O)[C@H]6O)[C@@](C)(C(=O)O)C5CC[C@]43C)[C@@H]2C1` (stereo not given in full), the viability, % of control is reported as 65.4% [at 9.25 µM] (inactive). In the case of `CC(C)(F)CC(NC(c1ccc(-c2ccc(S(C)(=O)=O)cc2)cc1)C(F)(F)F)C(=O)NC1(C#N)CC1` (stereo not given), the Potency is reported as 3.66 µM (active). With `COc1cc(C(O)C(CO)Oc2ccc(CCCO[C@@H]3O[C@@H](C)[C@H](O)[C@@H](O)[C@H]3O)cc2OC)ccc1O` (stereo not given in full) the “viability, % of control” value was 82.7% [at 17.3 µM] (inactive). With `OCC1=CC[C@@H]2C=CO[C@@H](O[C@@H]3O[C@H](CO)[C@@H](O)[C@H](O)[C@H]3O)[C@H]12` the “viability, % of control” value was 70% (inactive). For `C/C=C(\C)C(=O)O[C@H]1C=CC(=O)O[C@H]1/C=C/[C@H](O)[C@@H](C)O`, the Potency was 7.31 µM (active). For `O=C(/C=C/c1ccc(O)cc1)O[C@H]1[C@H](OC2CCCCC2O)O[C@H](CO)[C@@H](O)[C@@H]1O` (stereo not given in full), the “viability, % of control” value was 83.2% [at 17.3 µM] (inactive). In the case of `CC1=C(C(=O)O)/C(=C\CO[C@@H]2O[C@H](CO)[C@@H](O)[C@H](O)[C@H]2O)C(OC(=O)/C=C/c2ccc(O)cc2)C1` (stereo not given in full), the “viability, % of control” value is reported as 76.7% [at 17.3 µM] (inactive). For `CC(C)C(C#N)O[C@@H]1O[C@H](CO[C@@H]2O[C@@H](C)[C@H](O)[C@@H](O)[C@H]2O)[C@@H](O)[C@H](O)[C@H]1O` (stereo not given in full), the “viability, % of control” value was 99.7% [at 17.3 µM] (inactive). For `CC(=O)N[C@@H](CCCCN)C(=O)N(C)[C@@H](CC(C)C)C(=O)N[C@H](C(=O)N(C)[C@@H](Cc1ccccc1)C(=O)N[C@H](Cc1ccccc1)C(N)=O)C(C)C`, the viability, % of control was 103% [at 4.97 µM] (inactive). With `COc1cc(O)cc2c1C(=O)OC(C)C2` (stereo not given) the “viability, % of control” value was 71.5% (inactive). For `CC(=O)CCC1=C(C)C(O[C@@H]2O[C@H](CO)[C@@H](O)[C@H](O)[C@H]2O)C(O)CC1(C)C` (stereo not given in full), the “viability, % of control” value was 85.5% (inactive). For `COc1cc(Nc2nc3c(s2)CCCC3c2ccccc2)ccc1-n1cnc(C)c1` (stereo not given), the viability, % of control was 109% [at 9.25 µM] (inactive). With `CC1CC[C@]2(C(=O)O)CC[C@]3(C(=O)O)C(=CCC4[C@@]5(C)CC[C@H](O[C@@H]6O[C@H](CO)[C@@H](O)[C@H](O)[C@H]6O)C(C)(C)C5CC[C@]43C)C2C1C` (stereo not given in full) the “viability, % of control” value was 93.6% [at 17.3 µM] (inactive).
